Results reported in PubChem BioAssay AID1159580 (chemical genetic matrix, 2015).
Values joined by “and” are separate entries in the source; they are usually repeats but may differ in a detail not shown here. Equal entries are not always repeated. In all, about 5,500 compounds went through this assay and about 2,000 (36%) were called active. About 18% were inconclusive and are not listed. Cut-off read from the data, not from the text of the source: active = normalized growth mostly below about 0.91 (no sharp cut-off); inconclusive = no clear call, values can overlap the other calls; inactive = mostly above about 0.92. Some of the results follow.

Assay: chemical genetic growth profiling, strain panel (AID 1159580);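 note: tested at 20 µM; growth read once vehicle control cultures reached saturation at 30 °C; 1 = growth at the plate median or of vehicle wells; lower values mean less growth of the strain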
Conditions: S. cerevisiae deletion strains, growth OD

Measured: normalized growth

ClC(Cl)=C(c1ccc(Cl)cc1)c1ccc(Cl)cc1
inactive: locus YAL013W, strain DEP1, active compounds read low 0.976 | locus YAL021C, strain ccr4, active compounds read low 0.995 | locus YAL026C, strain drs2, active compounds read low 0.999 | locus YAL030W, strain snc1, active compounds read low 0.982 | locus YBL061C, strain skt5, active compounds read low 0.985 | locus YBR009C, strain hhf1, active compounds read low 0.987 | locus YBR021W, strain FUR4, active compounds read low 1 | locus YBR023C, strain chs3, active compounds read low 0.983 | locus YBR171W, strain sec66, active compounds read low 0.986 | locus YBR229C, strain ROT2, active compounds read low 0.957 | locus YBR231C, strain swc5, active compounds read low 0.976 | locus YBR279W, strain paf1, active compounds read low 0.994 | locus YCL011C, strain gbp2, active compounds read low 1 | locus YCL016C, strain dcc1, active compounds read low 0.993 | locus YCL029C, strain bik1, active compounds read low 0.941 | locus YCL061C, strain MRC1, active compounds read low 0.983 | locus YCL069W, strain vba3, active compounds read low 0.995 | locus YCR088W, strain abp1, active compounds read low 0.998 | locus YDL005C, strain med2, active compounds read low 0.979 | locus YDL035C, strain GPR1, active compounds read low 0.971 | locus YDL040C, strain nat1, active compounds read low 0.994 | locus YDL074C, strain BRE1, active compounds read low 1.04 | locus YDL101C, strain DUN1, active compounds read low 0.948 | locus YDL134C, strain PPH21, active compounds read low 0.967 | locus YDL185W, strain tfp1, active compounds read low 0.964 | locus YDL192W, strain arf1, active compounds read low 0.958 | locus YDR001C, strain nth1, active compounds read low 0.998 | locus YDR069C, strain doa4, active compounds read low 0.985 | locus YDR101C, strain arx1, active compounds read low 0.963 | locus YDR137W, strain rgp1, active compounds read low 1.04 | locus YDR150W, strain NUM1, active compounds read low 0.945 | locus YDR159W, strain sac3, active compounds read low 0.986 | locus YDR162C, strain NBP2, active compounds read low 0.95 | locus YDR195W, strain ref2 1 | locus YDR297W, strain sur2, active compounds read low 0.995 | locus YDR318W, strain mcm21, active compounds read low 0.961 | locus YDR334W, strain swr1, active compounds read low 0.986 | locus YDR335W, strain msn5, active compounds read low 0.992 | locus YDR388W, active compounds read low 0.949 | locus YDR392W, strain spt3, active compounds read low 0.967 | locus YDR502C, strain sam2, active compounds read low 0.95 | locus YEL003W, strain gim4, active compounds read low 0.997 | locus YEL037C, strain rad23, active compounds read low 1.01 | locus YEL061C, strain CIN8 (second series), active compounds read low 0.996 | locus YEL061C, strain CIN8, active compounds read low 0.966 | locus YER015W, strain faa2, active compounds read low 0.983 | locus YER016W, strain bim1, active compounds read low 1 | locus YER110C, active compounds read low 0.946 | locus YER111C, strain swi4, active compounds read low 0.991 | locus YER155C, strain BEM2 (second series), active compounds read low 0.983 | locus YER155C, strain BEM2, active compounds read low 0.927 | locus YFR010W, strain ubp6, active compounds read low 0.989 | locus YGL078C, strain dbp3, active compounds read low 0.951 | locus YGL086W, strain mad1, active compounds read low 0.955 | locus YGL167C, strain pmr1, active compounds read low 0.994 | locus YGL173C, strain kem1, active compounds read low 0.994 | locus YGL227W, strain vid30, active compounds read low 0.995 | locus YGL240W, strain doc1, active compounds read low 0.991 | locus YGL248W, strain PDE1, active compounds read low 0.959 | locus YGL253W, strain hxk2, active compounds read low 0.993 | locus YGR078C, strain PAC10, active compounds read low 0.974 | locus YGR135W, strain pre9, active compounds read low 0.966 | locus YGR229C, strain SMI1, active compounds read low 0.998 | locus YGR252W, strain gcn5, active compounds read low 1.03 | locus YHR013C, strain ard1, active compounds read low 0.998 | locus YHR027C, strain rpn1, active compounds read low 0.989 | locus YHR030C, strain SLT2, active compounds read low 0.95 and 1.05 | locus YHR079C, strain IRE1 (second series), active compounds read low 0.951 | locus YHR079C, strain IRE1, active compounds read low 1.03 | locus YHR094C, strain hxt1, active compounds read low 0.948 | locus YHR129C, strain ARP1, active compounds read low 0.963 | locus YHR142W, strain chs7, active compounds read low 0.986 | locus YHR200W, strain rpn10, active compounds read low 0.951 | locus YIL066C, strain RNR3, active compounds read low 0.929 | locus YIL073C, strain SPO22, active compounds read low 0.941 | locus YIL125W, strain kgd1, active compounds read low 0.948 | locus YIR030C, strain dcg1, active compounds read low 0.944 | locus YJL092W, strain hpr5, active compounds read low 0.999 | locus YJL095W, strain BCK1 (second series), active compounds read low 0.995 | locus YJL095W, strain BCK1, active compounds read low 0.961 and 1.05 | locus YJL115W, strain asf1, active compounds read low 0.991 | locus YJL129C, strain trk1, active compounds read low 0.964 | locus YJL134W, strain LCB3, active compounds read low 0.961 | locus YJL154C, strain vps35, active compounds read low 0.998 | locus YJL164C, strain tpk1, active compounds read low 0.979 | locus YJL166W, strain qcr8, active compounds read low 0.975 | locus YJL168C, strain set2, active compounds read low 0.949 | locus YJL187C, strain SWE1 (second series), active compounds read low 0.958 | locus YJL187C, strain SWE1, active compounds read low 0.995 | locus YJR043C, strain POL32, active compounds read low 0.966 | locus YJR066W, strain TOR1, active compounds read low 0.975
active: locus YER167W, strain BCK2, active compounds read low 0.887
